Screening data: PubChem, several laboratories
RTF Ca sens inh: cardiac RTF calcium desensitization; P19429+P45379; IANBD-labeled cardiac RTF, Ca2+ fluorescence; 340,000 tested, 0.12% active; inhibition, % at 7.15 µM; AID 493244;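 active = inhibition above the mean inhibition of all tested compounds plus 3 SD, cut at about 17% in these data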;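 note: assay run at fixed EC70 calcium of 1.6 mM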
RTF Ca sens act: increases calcium sensitivity of human cardiac regulated thin filaments; activation, % at 7.2 µM; AID 493008; IANBD-labeled TnC RTF fluorescence at EC20 calcium; 0% EC20 calcium, 100% full calcium; 340,000 tested, 0.24% active;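 active = activation above the mean over all tested compounds plus 3 SD, cut at about 30% in these data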;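 note: rise in fluorescence read as greater calcium sensitivity of cardiac thin filaments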
Keap1-Nrf2 PPI: disrupts human Keap1 binding to Nrf2 peptide. 340,000 tested, 0.15% active. Keap1 Kelch-Nrf2 peptide fluorescence polarization, 1536-well. Q14145. AID 504523. inhibition, % at 9.4 µM; in the data active = inhibition above about 12%;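 note: human Keap1 Kelch domain with fluorescein labeled Nrf2 9mer peptide probe; 0% = neutral control wells and 100% = peptide positive control; higher means more block of Keap1 binding to Nrf2 peptide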
eLon inh: inhibits E. coli Lon protease; P0A9M0; purified E. coli Lon protease, fluorescence polarization; inhibition, % at 7.94 µM; 360,000 tested, 0.42% active; in the data active = inhibition above about 13%, passing the limit was not always enough;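 note: 0% = enzyme with probe and DMSO and 100% = no enzyme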
Target sequence (P0A9M0 whole entry, looked up): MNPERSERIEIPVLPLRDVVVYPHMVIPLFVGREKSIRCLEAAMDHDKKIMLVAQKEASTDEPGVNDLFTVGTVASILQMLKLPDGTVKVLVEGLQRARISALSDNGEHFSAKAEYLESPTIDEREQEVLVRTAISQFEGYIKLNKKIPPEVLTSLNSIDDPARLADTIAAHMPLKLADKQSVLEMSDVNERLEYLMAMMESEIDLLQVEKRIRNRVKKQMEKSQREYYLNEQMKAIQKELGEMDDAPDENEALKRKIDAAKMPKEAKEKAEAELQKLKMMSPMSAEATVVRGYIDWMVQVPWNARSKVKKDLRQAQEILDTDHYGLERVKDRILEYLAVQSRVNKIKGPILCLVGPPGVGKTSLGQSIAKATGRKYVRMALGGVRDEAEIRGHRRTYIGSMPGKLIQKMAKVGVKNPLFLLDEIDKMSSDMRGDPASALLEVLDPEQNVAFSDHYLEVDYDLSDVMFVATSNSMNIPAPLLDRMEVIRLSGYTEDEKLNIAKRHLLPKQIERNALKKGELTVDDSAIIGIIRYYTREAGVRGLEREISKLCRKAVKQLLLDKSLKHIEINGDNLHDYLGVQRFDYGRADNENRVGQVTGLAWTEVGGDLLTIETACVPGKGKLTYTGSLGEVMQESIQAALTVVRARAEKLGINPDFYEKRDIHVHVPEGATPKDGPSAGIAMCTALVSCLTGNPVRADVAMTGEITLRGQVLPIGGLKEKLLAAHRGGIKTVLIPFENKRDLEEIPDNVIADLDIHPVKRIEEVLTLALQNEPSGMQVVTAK
C-LANA FP: inhibitors of KSHV LANA C-terminal domain DNA binding; inhibition, % at 9 µM; AID 504423; 340,000 tested, 0.078% active; MBP-C-LANA/FAM-LBS DNA binding, fluorescence polarization;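 active = highest replicate inhibition at or above 60% at 9 µM, even if other replicates fall short; inactive = all replicates below 60% inhibition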;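 note: 0% = neutral control wells and 100% = 4 µM acridine orange control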
eLon confirm: E. coli Lon inhibition confirmation; shares compounds with eLon inh; AID 602230; inhibition, % at 7.94 µM; 1,400 tested, 31% active; purified E. coli Lon, fluorescence polarization; in the data active = inhibition above about 16%;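 note: 0% = enzyme with probe and DMSO and 100% = no enzyme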
Active calls of the source: *. This is a sample that favours compounds with a hit; in the whole collection about 0.82% have one here.

For COC(=O)c1nn(-c2cccc(C(F)(F)F)c2)ccc1=O the results were RTF Ca sens inh -1, RTF Ca sens act 4, Keap1-Nrf2 PPI -3, eLon inh 19*, C-LANA FP -1 and eLon confirm -9.
Screening CC(=O)Nc1cccc(C(=O)/C=C/c2ccc(F)cc2)c1 returned RTF Ca sens inh -13, RTF Ca sens act 2, Keap1-Nrf2 PPI -16, eLon inh 4 and C-LANA FP -1.
Screening O=C(Nc1cccc2c(=O)[nH][nH]c(=O)c12)c1ccc([N+](=O)[O-])cc1 returned eLon inh 5.
O=c1c2ccccc2nc(/C=C/c2ccccc2)n1CCCO was read as RTF Ca sens inh 3, RTF Ca sens act -9, Keap1-Nrf2 PPI 2, eLon inh 18 and C-LANA FP -3.
N#CC1=C(N)SC(N)=C(C#N)C1c1c(Cl)cccc1Cl was read as RTF Ca sens inh -36, RTF Ca sens act 11, Keap1-Nrf2 PPI -24, eLon inh -231 and C-LANA FP -4.
`COc1ccc(C2CC(=O)C(C=NCCCO)=C(O)C2)cc1` (stereo not given) gave RTF Ca sens inh -11, RTF Ca sens act 8, Keap1-Nrf2 PPI 5, eLon inh 44*, C-LANA FP 9 and eLon confirm 42*.
Screening N#Cc1cnc(SCC(=O)N2CCCC2)nc1N returned RTF Ca sens inh 2, RTF Ca sens act -5, Keap1-Nrf2 PPI -4, eLon inh 14*, C-LANA FP -1 and eLon confirm -11.
`CC(=O)Nc1ccccc1-c1ccc(C)o1` gave RTF Ca sens inh -5, RTF Ca sens act 3, Keap1-Nrf2 PPI -2, eLon inh 1 and C-LANA FP 0.
`CCCN1C(=O)c2cccc3c(N4CCCCC4)ccc(c23)C1=O` gave RTF Ca sens inh -72, RTF Ca sens act 75*, Keap1-Nrf2 PPI -4, eLon inh 74*, C-LANA FP 3 and eLon confirm -23.
Screening O=C1Nc2ccccc2/C1=C/c1cccnc1 returned RTF Ca sens inh -3, RTF Ca sens act 7, Keap1-Nrf2 PPI -11, eLon inh 0 and C-LANA FP 4.
For Clc1ccc(-c2nc3ccc(Cl)cn3c2Cc2ccsc2)cc1 the results were eLon inh 25* and eLon confirm 3.
Screening COc1cc(S(=O)(=O)NC2CCCC2)ccc1-n1cnnn1 returned RTF Ca sens inh -28, RTF Ca sens act 0, Keap1-Nrf2 PPI -1, eLon inh 22*, C-LANA FP -2 and eLon confirm -7.
`O=c1[nH]cnc2sc3c(c12)CCN(Cc1ccccc1)C3` gave RTF Ca sens inh -14, RTF Ca sens act 5, Keap1-Nrf2 PPI 0, eLon inh 25*, C-LANA FP 1 and eLon confirm 11.
COc1ccc(N(C)C(=O)c2cc3c(s2)-c2ccc(Cl)cc2S(=O)(=O)C3)c(OC)c1 was read as RTF Ca sens inh -3, RTF Ca sens act 0, Keap1-Nrf2 PPI 0, eLon inh 20*, C-LANA FP 0 and eLon confirm -6.
For O=C(COc1ccc2c3c(c(=O)oc2c1)CCC3)Nc1ccc(CCO)cc1 the results were RTF Ca sens inh 9, RTF Ca sens act -5, Keap1-Nrf2 PPI -2, eLon inh -5 and C-LANA FP -1.
COc1ccc(C#Cc2cnc3c(c2)C(=O)N([C@H](C)CO)C[C@@H](C)[C@H](CN(C)C(=O)CN(C)C)O3)cc1 was read as eLon inh -1.
`CC(NC(=O)COC(=O)C12CC3CC(CC(Br)(C3)C1)C2)c1ccccc1` (stereo not given) gave RTF Ca sens inh -6, RTF Ca sens act -1, Keap1-Nrf2 PPI 4, eLon inh 26*, C-LANA FP 1 and eLon confirm -1.
`CN(C)c1ccc(NC(=O)CSc2nnc(-c3ccco3)c(-c3ccco3)n2)cc1` gave RTF Ca sens inh -1, RTF Ca sens act -1, Keap1-Nrf2 PPI -1, eLon inh 9 and C-LANA FP 1.
O=C(CCl)N1c2ccccc2Oc2ccc3ccccc3c21 was read as RTF Ca sens inh -295, RTF Ca sens act 226*, Keap1-Nrf2 PPI -2, eLon inh active, C-LANA FP 6 and eLon confirm 24*.
Screening COc1ccc(OC)c(C(O)c2ncc(-c3ccc(C(F)(F)F)cc3)[nH]2)c1 (stereo not given) returned eLon inh -6.
Screening O=[N+]([O-])c1cc(-c2ccc(/C=N/c3nc4ccccn4c3-c3ccco3)o2)ccc1Cl returned RTF Ca sens inh -5, RTF Ca sens act -5, Keap1-Nrf2 PPI 3, eLon inh 27*, C-LANA FP 5 and eLon confirm 12.
For Cc1cc(NC(=O)c2csc([C@@H]3O[C@H](CO)[C@H](O)[C@H](O)[C@H]3O)n2)n(C)n1 the results were eLon inh -3.
Nn1cnc2c(ncn2C2OC(CO)C(O)C2O)c1=O (stereo not given) was read as eLon inh -5.
For Cn1c(CNC(=O)Nc2ccccc2)nnc1SCc1ccccc1 the results were RTF Ca sens inh -5, RTF Ca sens act 10, Keap1-Nrf2 PPI -3, eLon inh -22 and C-LANA FP 1.
For Clc1ccc(-c2nc3c4ccccc4ccn3c2Cc2ccsc2)cc1 the results were eLon inh -8.
For NC(=O)CSc1cn(Cc2cccc(F)c2)c2ccccc12 the results were RTF Ca sens inh -3, RTF Ca sens act -1, Keap1-Nrf2 PPI 2, eLon inh 26*, C-LANA FP -2 and eLon confirm -9.
Screening COc1ccc(S(=O)(=O)N2CN(Cc3ccco3)c3nc4ccccc4nc32)cc1 returned RTF Ca sens inh -32, RTF Ca sens act 20, Keap1-Nrf2 PPI -6, eLon inh 28*, C-LANA FP 0 and eLon confirm -11.
For CCN1C(=O)[C@H]2[C@@H](c3ccc(C)cc3)N[C@]3(CCCN(Cc4ccc(Cl)cc4)C3=O)[C@H]2C1=O the results were eLon inh 2.
`O=[N+]([O-])c1nn(-c2ccc3c(c2)OCCO3)n(O)c1=NCc1ccc(F)cc1` gave RTF Ca sens inh -11, RTF Ca sens act -10, Keap1-Nrf2 PPI 4, eLon inh 3 and C-LANA FP 0.
Screening CC1(Oc2ccc(Cl)cc2)CCN(Cc2ccc(-c3ccccn3)cc2)C1 (stereo not given) returned eLon inh 4.
CC(C)(C)OC(=O)N1CCC[C@@H]1C(=O)NCc1ccccc1Cl was read as eLon inh 3.
